This is a sample that favours compounds with a hit; in the whole collection about 3.9% have one here.
HIF-2a block: HIF-2a reporter inhibitors, primary screen, luminescence, 786-0 RCC cells | 786-0 RCC cells HIF-2a reporter, luciferase luminescence, overnight | inhibition, % at 18.8 µM | 0.72% of 360,000 active | AID 624352, 2012;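 active means inhibition of the luminescence signal of 40% or more relative to plate controls, in a single-dose primary screen at 18.75 µM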
TROY NFkB inh: inhibitors of TROY-driven NF-kB signaling, primary screen, Q293 LMP1-TROYcd cells, NF-kB luciferase, uHTS; 0.98% of 360,000 active; Q293 LMP1-TROYcd NF-kB luciferase reporter, 4 h; inhibition, % at 10 µM;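 active means compounds whose plate-normalised and pattern-corrected inhibition of the luciferase reporter signal at the single screening dose is 50% or more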
TRAIL sens C8: viability loss with TRAIL in NB7+C8 cells, primary screen, TRAIL sensitizer project, cell-based, ATPlite luminescence | inhibition (viability loss, TRAIL sensitization), % at 10 µM | 1% of 360,000 active | AID 624354, 2012;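 active means compounds causing at least 50% loss of cell viability in the single-dose screen, relative to plate controls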
HSP90 inh: HSP90 inhibitors, primary screen, cell lysate, luminescence; Heat shock protein HSP 90 (rabbit reticulocyte lysate; luciferase refolding); Rabbit reticulocyte lysate, luciferase refolding luminescence, 3 h; inhibition, % at 5.6 µM; 0.91% of 290,000 active;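 active means inhibition above the screen-wide mean plus 3 SD, computed separately per campaign, cut at about 16% in these data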;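 further: inhibitors lower the luminescence because luciferase stays unfolded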
aSyn 5UTR inh: MLPCN primary screen, SNCA 5' untranslated region; inhibition, % (tested at 7.5 µM); alpha-synuclein 5'UTR reporter, inhibitor activity; AID 1813, 2009; 0.82% of 300,000 active; in the data active means inhibition above about 60%;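 further: H4 neuroglioblastoma cells stably carrying SNCA 5'UTR luciferase fusion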
TWEAK Fn14 block: inhibitors of TWEAK-Fn14 signaling, primary screen, luciferase reporter cells, uHTS. TWEAK-stimulated Fn14 reporter cells, luciferase luminescence, 8 h. inhibition, % at 10 µM. 2% of 360,000 active. AID 1159606, 2016; in the data active means inhibition above about 50%
Of the large screens only hits and unclear results are named; the others gave an inactive call.

CC1(C2CC2)NC(=O)N(CC(=O)Nc2ccc(OC(F)F)cc2)C1=O (stereo not drawn)	none (no result: HSP90 inh, aSyn 5UTR inh)
O=C(/C=C/c1ccc(F)cc1)NC(=S)Nc1ccccc1	none
Nc1sccc1C(=O)NCCN1CCOCC1	none (no result: TROY NFkB inh, HSP90 inh, aSyn 5UTR inh, TWEAK Fn14 block)
O=C(Nc1cc(S(=O)(=O)Nc2ccccc2Cl)ccc1O)c1cc2c(s1)CCCC2	none
CCOC(=O)[C@H]1[C@H]2COc3ccc(Cl)cc3[C@@H]2N2C(=O)CN(CC3CCCO3)C(=O)[C@@]12C (stereo partly drawn)	none (no result: HSP90 inh, aSyn 5UTR inh)
O=C(CCCC(=O)N(c1ccc2c(c1)OCCO2)C(C(=O)NC1CCCCC1)c1ccc(Cl)cc1)Nc1ccccn1 (stereo not drawn)	TWEAK Fn14 block 62.5
Cc1ccccc1OCC(O)Cn1c(=N)n(Cc2ccccc2)c2ccccc21 (stereo not drawn)	aSyn 5UTR inh 113
CC(=O)C[C@@H](O)CC(=O)[C@@H]1OC(=O)[C@H](C)C/C=C\Cc2ccccc21	none (no result: HSP90 inh, aSyn 5UTR inh)
CCCNC(=O)C1(C)CCCN(C(=O)c2ccc(F)cc2Cl)C1 (stereo not drawn)	none (no result: HSP90 inh, aSyn 5UTR inh)
CC(=O)c1cccc(-c2ccnc3c2CC(C(=O)Nc2cccc(OC(F)(F)F)c2)O3)c1 (stereo not drawn)	none (no result: HSP90 inh, aSyn 5UTR inh)
COc1ccc(-c2csc(C(C)(O)c3ccc(F)c(F)c3)n2)cn1 (stereo not drawn)	none (no result: HSP90 inh, aSyn 5UTR inh)
O=C(COC(=O)C12CC3CC(CC(O)(C3)C1)C2)Nc1ccc(Br)cc1F	TROY NFkB inh 58 (no result: HSP90 inh, aSyn 5UTR inh)
C#Cc1cccc(Nc2nc(NCc3ccccc3OC)nc3ccsc23)c1	TRAIL sens C8 46, TWEAK Fn14 block 74 (no result: HSP90 inh, aSyn 5UTR inh)
Cc1ccc(NC(=O)c2ccc(Nc3c([N+](=O)[O-])cc([N+](=O)[O-])cc3[N+](=O)[O-])cc2)cc1	TROY NFkB inh 66, TWEAK Fn14 block 94
N/C(=N\OC(=O)c1cccc2ccccc12)c1ccccn1	TRAIL sens C8 55.7, aSyn 5UTR inh 101.8
Cc1ccc(OCC(=O)Nc2ccc3c(c2)OCO3)c(C)c1	none
c1ccc2c(c1)OCC(CNc1ncnc3sccc13)O2 (stereo not drawn)	TWEAK Fn14 block 51
O=C(/C=C/c1ccc(F)cc1)NC(=S)NNC(=O)c1cnccn1	aSyn 5UTR inh 95.5
Cc1ccc2nc(-c3ccccc3)c(Cc3ccccc3C(F)(F)F)n2c1	none (no result: HSP90 inh, aSyn 5UTR inh)
c1ccc(-c2nc(-c3cccs3)[nH]c2-c2ccccc2)cc1	TWEAK Fn14 block 52.3
CC(C)(C)OC(=O)[C@H](Cc1ccccc1)NC(=O)c1[nH]cnc1C(=O)Nc1ccccc1F	TRAIL sens C8 62 (no result: HSP90 inh, aSyn 5UTR inh)
CCOC(=O)N(C)c1c(CC)nc2c(OCc3ccc(Cl)cc3Cl)cccn12	none (no result: HSP90 inh, aSyn 5UTR inh)
CN(C)c1ccc(/C=N/Nc2nncc3ccccc23)cc1	TRAIL sens C8 66
COc1ccc(/C=N/NC(=O)c2ccc(N(C)S(=O)(=O)c3ccccc3)cc2)cc1	TWEAK Fn14 block 51
O=C(Nc1cc(S(=O)(=O)N2CCCCC2)ccc1Cl)c1ccccc1NS(=O)(=O)c1ccc(F)cc1	TROY NFkB inh 52, aSyn 5UTR inh 63, TWEAK Fn14 block 65
Clc1ccccc1-c1nnc(-c2ccc3c(c2)OCO3)o1	TRAIL sens C8 56
COc1ccc2oc(=O)c(-c3nnc(NCc4ccco4)s3)cc2c1	none
C#CC[N+](C)(C)CCCCCCCC	none
COc1ccncc1-c1ccc(C2=CC(=O)CC(C)(C)C2=O)cc1	none (no result: HSP90 inh, aSyn 5UTR inh)
COc1cc(OC)c(C(=O)/C=C/c2ccccc2)c(O)c1O	TWEAK Fn14 block 64 (no result: HSP90 inh)
O=C(COC(=O)c1cc(S(=O)(=O)N2CCOCC2)ccc1F)c1ccccc1	none (no result: HSP90 inh, aSyn 5UTR inh)
NC(C(=O)O)C1ON=C(Cl)C1O (stereo not drawn)	TRAIL sens C8 78 (no result: HSP90 inh, aSyn 5UTR inh)
CCOC(=O)[C@H]1[C@H]2COc3ccc(Cl)cc3[C@@H]2N2C(=O)c3cc(F)c(F)cc3NC(=O)[C@@]12C	none (no result: HSP90 inh, aSyn 5UTR inh)
O=C(CSc1nc2ccccc2s1)Nc1ccc(N2CCOCC2)c(Cl)c1	none
COc1cc(/C=N/NC(=O)c2ccc(N)cc2)ccc1OC(=O)c1cccc(C)c1	TROY NFkB inh 52.6
CCN1/C(=C\c2ccc3cc(C)ccc3[n+]2CC)Sc2cc(C)c(C)cc21	TWEAK Fn14 block 64.0
O=C(Nc1ccccc1Cl)C(=O)c1cn(CC(=O)N2CCOCC2)c2ccccc12	TRAIL sens C8 53.6
CC(=O)N(Cc1ccc(F)cc1)C1=C(NCc2ccccc2)C(=O)c2ccccc2C1=O	HIF-2a block 67.7, TRAIL sens C8 96.5, aSyn 5UTR inh 91.7, TWEAK Fn14 block 50.7
CC(C)Cn1cc(-c2cccc3nccn23)cn1	none (no result: HSP90 inh, aSyn 5UTR inh)
Cc1ccc(C(=O)CC(=O)c2ccccc2C)c(O)c1	none
CCc1nc2c(OCCOC)cccn2c1N(C)C(=O)Nc1ccccc1OC	none (no result: HSP90 inh, aSyn 5UTR inh)
O=C(NC(=S)NNC(=O)c1cnccn1)c1ccc(F)cc1	aSyn 5UTR inh 70.3
CC(C)Nc1nc(Nc2ccccc2Cl)c2sccc2n1	TWEAK Fn14 block 64 (no result: HSP90 inh, aSyn 5UTR inh)
COC(=O)C[C@@H]1CC[C@H](NC(=O)CC2CC2)[C@@H](CO)O1	none (no result: TROY NFkB inh, HSP90 inh, aSyn 5UTR inh, TWEAK Fn14 block)
CCOC(=O)N1CCN(C(=O)C[C@@H]2C[C@@]3(C(=O)OC)CC(C)(C)CC=C3N(Cc3ccc4c(c3)OCO4)C2=O)CC1	none (no result: TROY NFkB inh, HSP90 inh, aSyn 5UTR inh, TWEAK Fn14 block)
C/C(=N\NC(=O)COc1ccc(C(C)(C)C)cc1)c1ccccc1	none
O=C(NNC(=O)C(c1ccccc1)c1ccccc1)c1ccccn1	aSyn 5UTR inh 72
COc1cccc(CNC(=O)CCS(=O)(=O)c2ccc3c(c2)NC(=O)CO3)c1	aSyn 5UTR inh 98.7
CCC1CCCCN1Cc1nc(Cc2ccccc2Cl)no1 (stereo not drawn)	TRAIL sens C8 85.2
O=C(O)Cn1cnc2c(oc3ccccc32)c1=O	none
O=[N+]([O-])c1ccc(/C=N/n2cnc3ccccc32)s1	aSyn 5UTR inh 68.5, TWEAK Fn14 block 53.6
O=C(NC(=S)N1CCCc2ccccc21)c1ccco1	TROY NFkB inh 53, TWEAK Fn14 block 52
CS(=O)(=O)c1ccc(C(=O)OCC(=O)NC(=O)C2COc3ccccc3O2)cc1[N+](=O)[O-] (stereo not drawn)	TWEAK Fn14 block 55 (no result: HSP90 inh, aSyn 5UTR inh)
CCOC(=O)c1sc2nc(-c3cccnc3)ccc2c1N	TRAIL sens C8 58.5
COn1c(SCc2cccnc2)nc2ccccc2c1=O	none
Cc1ccc(NC(=O)CSc2nc3ccc(Nc4nc(N5CCOCC5)nc(N5CCOCC5)n4)cc3s2)cc1	TRAIL sens C8 55 (no result: aSyn 5UTR inh)
CC(=O)Nc1ccc(-c2noc(-c3csc([C@@H]4C[C@H](O)[C@@H](CO)O4)n3)n2)cc1	none (no result: HSP90 inh, aSyn 5UTR inh)
COc1cccc(NC(=O)C2(C)CCCN(C(C)C)C2)c1 (stereo not drawn)	none (no result: HSP90 inh, aSyn 5UTR inh)

Compound activity deposited in PubChem BioAssay by several laboratories.
